Among the data in PubChem BioAssay (EPA / NIEHS) are outcome and AC50 values, retold here.

SMILES strings stand for the structures. Records with an inconclusive call do not appear. The source made the active and inactive calls. Rule for the calls: active = hit-call score of the fitted dose curve at least 0.9, where 1 is the maximum; inconclusive = response in the unintended direction; inactive = score below 0.9.

Sequence of human Phosphoinositide 3-kinase alpha (PI3Ka), PIK3CA (gene 5290) (P42336 whole entry, looked up): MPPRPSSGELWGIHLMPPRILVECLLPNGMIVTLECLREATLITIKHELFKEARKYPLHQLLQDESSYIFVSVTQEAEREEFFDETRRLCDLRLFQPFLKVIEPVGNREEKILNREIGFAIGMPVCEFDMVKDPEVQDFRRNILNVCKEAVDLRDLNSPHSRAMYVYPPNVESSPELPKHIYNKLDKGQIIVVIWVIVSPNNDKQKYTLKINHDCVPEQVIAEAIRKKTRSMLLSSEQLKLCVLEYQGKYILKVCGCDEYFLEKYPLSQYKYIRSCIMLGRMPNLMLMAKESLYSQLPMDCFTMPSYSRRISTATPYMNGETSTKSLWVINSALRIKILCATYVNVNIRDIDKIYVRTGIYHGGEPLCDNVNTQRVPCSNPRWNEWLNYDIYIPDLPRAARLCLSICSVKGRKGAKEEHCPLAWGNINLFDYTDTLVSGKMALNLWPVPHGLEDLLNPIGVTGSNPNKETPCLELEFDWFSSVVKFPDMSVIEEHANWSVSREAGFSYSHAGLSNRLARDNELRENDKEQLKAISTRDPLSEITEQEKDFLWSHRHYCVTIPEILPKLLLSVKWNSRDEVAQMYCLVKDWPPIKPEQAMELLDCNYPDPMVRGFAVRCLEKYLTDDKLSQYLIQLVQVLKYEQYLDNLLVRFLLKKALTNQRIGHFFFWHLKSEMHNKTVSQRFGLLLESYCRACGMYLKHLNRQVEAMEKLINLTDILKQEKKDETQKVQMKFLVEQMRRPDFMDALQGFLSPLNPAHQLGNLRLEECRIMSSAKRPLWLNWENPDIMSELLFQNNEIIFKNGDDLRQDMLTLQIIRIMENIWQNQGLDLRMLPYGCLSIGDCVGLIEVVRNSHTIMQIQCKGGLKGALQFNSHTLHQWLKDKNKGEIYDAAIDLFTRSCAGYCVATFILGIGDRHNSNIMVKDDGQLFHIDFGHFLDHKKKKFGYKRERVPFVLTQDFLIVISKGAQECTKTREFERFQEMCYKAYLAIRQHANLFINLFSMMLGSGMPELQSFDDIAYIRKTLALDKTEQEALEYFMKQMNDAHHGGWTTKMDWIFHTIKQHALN
Sequence of human Matrix Metalloproteinase-9 (MMP9), MMP9 (gene 4318) (P14780 whole entry, looked up): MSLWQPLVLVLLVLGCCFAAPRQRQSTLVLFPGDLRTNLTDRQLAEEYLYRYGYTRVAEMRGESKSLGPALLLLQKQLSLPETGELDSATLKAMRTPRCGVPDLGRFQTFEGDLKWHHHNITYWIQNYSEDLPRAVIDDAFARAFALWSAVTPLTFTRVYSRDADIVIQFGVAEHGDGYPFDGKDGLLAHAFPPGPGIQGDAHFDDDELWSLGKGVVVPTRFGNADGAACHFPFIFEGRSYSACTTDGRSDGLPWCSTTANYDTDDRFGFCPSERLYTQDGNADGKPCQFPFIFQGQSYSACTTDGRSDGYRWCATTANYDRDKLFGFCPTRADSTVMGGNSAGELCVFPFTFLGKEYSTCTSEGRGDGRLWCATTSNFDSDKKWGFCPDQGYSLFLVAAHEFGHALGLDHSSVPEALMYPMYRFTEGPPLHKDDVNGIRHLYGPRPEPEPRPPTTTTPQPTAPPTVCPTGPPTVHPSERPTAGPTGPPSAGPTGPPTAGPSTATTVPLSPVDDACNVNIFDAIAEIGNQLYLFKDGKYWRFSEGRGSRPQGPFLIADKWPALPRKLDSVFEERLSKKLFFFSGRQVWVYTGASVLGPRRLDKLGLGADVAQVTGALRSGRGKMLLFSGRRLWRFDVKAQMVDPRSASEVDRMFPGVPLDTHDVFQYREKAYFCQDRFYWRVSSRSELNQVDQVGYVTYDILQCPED

One experiment concerns the target human Matrix Metalloproteinase-9 (MMP9), MMP9 (gene 4318) (UniProt P14780). The experiment is described as follows: NVS_ENZ_hMMP9: NovaScreen (NVS) Enzymatic Assay for human Matrix Metalloproteinase-9 (MMP9) (AID 2283190).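 Note: cell-free recombinant MMP9 protease activity read by fluorescent substrate signal; active means inhibition seen as loss of fluorescence signal versus DMSO.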 The method, boiled down:
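Cell-free fluorescence-intensity enzyme activity assay using extracted protein, read 1 h after dosing. Loss of signal versus DMSO baseline indicates inhibition; primary screen in duplicate at 25 uM, actives followed up in concentration series.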
`CC(=O)O[C@]1(C(C)=O)CC[C@H]2[C@@H]3C[C@H](C)C4=CC(=O)CC[C@]4(C)[C@H]3CC[C@@]21C`: the compound was classed as inactive.

As for `Cc1ccc(Nc2ccc(O)c3c2C(=O)c2ccccc2C3=O)cc1`, the AC50 is 2180 nM (active).

For `CCO[Si](CCCS)(OCC)OCC`, the AC50 is 1650 nM (active).

In the case of `CCCCC/C=C/C=C/C=O`, the AC50 is 25000 nM (active).

In the case of `O=C=NC1CCC(CC2CCC(N=C=O)CC2)CC1` (stereo not given), the AC50 is 2170 nM (active).

In the next experiment the target is human Phosphoinositide 3-kinase alpha (PI3Ka), PIK3CA (gene 5290) (UniProt P42336). Put plainly: NVS_ENZ_hPI3Ka: NovaScreen (NVS) Enzymatic Assay for human Phosphoinositide 3-kinase alpha (PI3Ka) (AID 2283196). The method, boiled down:
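Enzyme activity as fluorescence after mobility-shift separation of substrate and product, 1 h reaction, recombinant human PI3Kα; concentration-response to 50 uM max for chemicals passing a 25 uM duplicate screen.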
Turning to `N#Cc1ccccc1`, the compound was called inactive.

`COC(=O)OC`: the compound was called inactive.

`C#C[C@]1(O)CC[C@H]2[C@@H]3CCC4=Cc5oncc5C[C@]4(C)[C@H]3CC[C@@]21C`: the outcome was inactive.

As for `COC(=O)c1ccc(C)cc1`, the compound was classed as inactive.

With `CCO[Si](CCCS)(OCC)OCC`, the outcome was inactive.

Take `CCCCC/C=C/C=C/C=O`: the outcome was inactive.

Regarding `CC1CCC2CC1C2(C)C` (stereo not given), the concentration at half-maximal activity (AC50) was 1820 nM (active).

`O=C1OC2(c3cc(Br)c(O)c(Br)c3Oc3c2cc(Br)c(O)c3Br)c2c(Cl)c(Cl)c(Cl)c(Cl)c21`: the concentration at half-maximal activity (AC50) is 1860 nM (active).

For `O=C=NC1CCC(CC2CCC(N=C=O)CC2)CC1` (stereo not given), the compound was classed as inactive.

Consider `CCn1c2ccccc2c2cc(N)ccc21`, for which the AC50 is 9320 nM (active).
